The values below come from PubChem BioAssay (EPA / NIEHS).

Results filed as inconclusive are left out. The source made the active and inactive calls. Rule for the calls: active = hit-call score of the fitted dose curve at least 0.9, where 1 is the maximum; inconclusive = response in the unintended direction; inactive = score below 0.9.

The nature of this assay: CCTE_Shafer_MEA_acute_AB: CCTE's Alamar Blue Assay for Cytotoxicity in the Neural Acute Assay, Shafer Lab (AID 2284069).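 Note: active compounds lower the viability signal compared with DMSO wells.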 On the procedure:
CCTE_Shafer_MEA_acute assay is conducted using Axion Biosystems 48 well microelectrode array (MEA) plates and Maestro recording system. Each well of the MEA plate contains a grid of 16 microelectrodes embedded in the culture surface. Electrically active cells, such as neurons, can be cultured over the electrodes, and electrical activity in these cells can be recorded extracellularly. The spontaneous firing of neurons is captured from each electrode on a microsecond timescale providing both temporally and spatially precise data. […] The CCTE_Shafer_MEA_acute assay uses primary cultures of rat cortical neurons. As these cultures mature over time, neural networks develop functional activity and form cohesive networks in which electrical activity can be highly coordinated. Baseline 40-minute recordings are made on days post-plating 13 or 15, followed by a secondary 40-minute recording after chemical exposure.CCTE_Shafer_MEA_acute_AB is a component of the CCTE_Shafer_MEA_acute assay. It measures the resazurin reduction using fluorescence.Data from the assay component CCTE_Shafer_MEA_acute_AB was analyzed into 1 assay endpoint. This assay endpoint, CCTE_Shafer_MEA_acute_AB, was analyzed in the positive analysis fitting direction relative to DMSO as the negative control and baseline of activity. Using a type of viability reporter, loss-of-signal activity can be used to understand cell viability.
Metabolic activity was determined using the CellTiter Blue (CTB) assay (Promega Cat. #8081), following the manufacturer's instructions with the following modifications. Following the removal of the 50 uL sample for the LDH assay, 450 uL of media was removed from each well and replaced with 200 uL of fresh media containing a 1:6 dilution of CTB reagent for the determination of metabolic activity. Fluorescence was measured in a Fluorostar Optima fluorimeter using an excitation wavelength of 544 nm and an emission wavelength of 590 nm.
In general terms: Resazurin is reduced to fluorescent resorufin, in cell work by metabolically active cells.
As to `CCOC(=O)c1ccc(C2CCC(NC[C@H](O)COc3ccc(O)c(NS(C)(=O)=O)c3)CC2)cc1` (some centres undefined), the outcome was inactive. In the case of `O=C(O)c1cc(N=Nc2ccc(S(=O)(=O)Nc3ccccn3)cc2)ccc1O`, the result was inactive.

Regarding `CCCN(C1CCN(C(=O)C2CCNCC2)CC1)[C@@H]1CCc2ccc(OC)cc2C1`, the outcome was inactive. Take `Cn1c(=O)c2c(ncn2C)n(C)c1=O`: the compound was classed as inactive. Under `Cc1[nH]cnc1C[C@H]1CCc2c(C)c3ccccc3n2C1=O` stands “inactive”.

For `CCCCCCCCCCCCc1ccccc1`, the outcome was inactive. Under `On1ccccc1=S` stands “inactive”; under `CCCCC(CC)COC(=O)CCCCCCCCC(=O)OCC(CC)CCCC` (centres undefined), “inactive”; under `CC[C@H]1CC[C@H](NCc2cc3c(cc2OC)[C@H]2C[C@H]2C(=O)N3C)[C@H](c2ccccc2)N1`, “inactive”. Under `CC(C)=CCCC(C)=CC=O` stands “inactive”; under `O=C(O)CCN(C1(C(=O)NO)CCCC1)S(=O)(=O)c1ccc(Oc2ccc(F)cc2)cc1`, “inactive”; under `COc1ccc2sc(C(=O)Nc3nnn[nH]3)c(OC(C)C)c2c1`, “inactive”. With `O=P(OC(CCl)CCl)(OC(CCl)CCl)OC(CCl)CCl`, the compound was called inactive.

With `CC[C@H]1OC(=O)[C@H](C)[C@@H](O[C@H]2C[C@@](C)(OC)[C@@H](O)[C@H](C)O2)[C@H](C)[C@@H](O[C@@H]2O[C@H](C)C[C@H](N(C)C)[C@H]2O)[C@](C)(O)C[C@@H](C)C(=O)[C@H](C)[C@@H](O)[C@]1(C)O`, the result was inactive.
